Laboratory results published in PMC7862700, “An all-to-all approach to the identification of sequence-specific readers for epigenetic DNA modifications on cytosine”.

Tests used:
Test in all cases: DAPPL (digital affinity profiling via proximity ligation, sequencing); 10 mM Tris-HCl pH 7.5, 50 mM NaCl, 1 mM DTT, 4% glycerol, room temperature, 30 min; GST-TFs on glutathione beads, 16-mer random dsDNA library, 0.1% formaldehyde crosslink after washing; high values mean tight binding
[1] = molecular target: T1, FEV (Homo sapiens, UniProt Q99581 1-238); details: protein: recombinant; tags: N-terminal GST; dsDNA, one strand shown
T1 sequence: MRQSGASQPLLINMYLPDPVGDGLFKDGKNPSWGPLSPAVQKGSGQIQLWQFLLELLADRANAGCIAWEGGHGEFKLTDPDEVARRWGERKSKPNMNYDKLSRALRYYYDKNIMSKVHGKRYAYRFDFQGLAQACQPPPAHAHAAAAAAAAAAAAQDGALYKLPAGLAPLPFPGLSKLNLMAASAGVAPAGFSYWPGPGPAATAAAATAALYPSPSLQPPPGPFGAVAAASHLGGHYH
In short: (§1)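 Pools of DNA-barcoded human transcription factors, expressed in yeast as GST fusions on glutathione beads and combined with a tag-only sample, were incubated with 200 nmole of a 16-mer random double-stranded DNA library. Incubation took 30 min at room temperature in Tris/NaCl/DTT/glycerol buffer and was followed by washing, 0.1% formaldehyde crosslinking, proximity ligation (BsaI/T4 ligase, 1 h, 37 °C), PCR amplification and sequencing on an Illumina NextSeq500. Binding signal is the ratio of a hexamer's read frequency for a factor to its frequency for the tag-only sample.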

[2] = molecular target: ETV5 (Homo sapiens, UniProt P41161 1-510); details: protein: recombinant; tags: N-terminal GST; dsDNA, one strand shown
Sequence of ETV5 (P41161 whole entry): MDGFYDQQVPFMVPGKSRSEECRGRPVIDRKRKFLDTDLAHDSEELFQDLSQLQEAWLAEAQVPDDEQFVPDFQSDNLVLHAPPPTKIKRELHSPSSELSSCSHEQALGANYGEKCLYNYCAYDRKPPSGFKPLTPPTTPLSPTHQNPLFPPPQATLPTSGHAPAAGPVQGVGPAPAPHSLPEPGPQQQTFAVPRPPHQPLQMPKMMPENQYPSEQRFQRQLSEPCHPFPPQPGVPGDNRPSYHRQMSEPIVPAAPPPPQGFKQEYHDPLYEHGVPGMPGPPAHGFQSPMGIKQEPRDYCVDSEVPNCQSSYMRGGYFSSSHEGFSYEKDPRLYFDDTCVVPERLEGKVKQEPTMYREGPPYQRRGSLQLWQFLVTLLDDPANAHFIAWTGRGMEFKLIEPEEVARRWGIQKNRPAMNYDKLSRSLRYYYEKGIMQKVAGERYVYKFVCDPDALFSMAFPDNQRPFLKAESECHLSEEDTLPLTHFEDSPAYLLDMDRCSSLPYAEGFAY
In short: as §1

[3] = molecular target: HSF1 (Homo sapiens, UniProt Q00613 1-529); details: protein: recombinant; tags: N-terminal GST; chain copies: 3; dsDNA, one strand shown
Sequence of HSF1 (Q00613 whole entry): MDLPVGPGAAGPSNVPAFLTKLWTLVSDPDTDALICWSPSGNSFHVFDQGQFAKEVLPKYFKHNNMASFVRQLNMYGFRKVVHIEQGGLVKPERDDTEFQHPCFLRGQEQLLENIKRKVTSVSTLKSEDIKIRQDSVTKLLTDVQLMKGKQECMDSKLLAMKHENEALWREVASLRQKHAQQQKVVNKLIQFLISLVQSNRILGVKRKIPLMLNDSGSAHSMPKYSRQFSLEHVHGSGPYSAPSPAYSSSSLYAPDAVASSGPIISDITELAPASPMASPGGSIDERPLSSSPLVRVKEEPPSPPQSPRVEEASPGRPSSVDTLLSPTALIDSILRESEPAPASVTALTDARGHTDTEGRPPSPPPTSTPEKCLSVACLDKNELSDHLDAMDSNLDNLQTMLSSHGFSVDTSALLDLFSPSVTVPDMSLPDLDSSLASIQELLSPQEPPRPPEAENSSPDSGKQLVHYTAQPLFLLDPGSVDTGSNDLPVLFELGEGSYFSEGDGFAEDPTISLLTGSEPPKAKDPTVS
In short: as §1

[4] = molecular target: T2, SPIC (Homo sapiens, UniProt Q8N5J4 1-248); details: protein: recombinant; tags: N-terminal GST; dsDNA, one strand shown
T2 sequence: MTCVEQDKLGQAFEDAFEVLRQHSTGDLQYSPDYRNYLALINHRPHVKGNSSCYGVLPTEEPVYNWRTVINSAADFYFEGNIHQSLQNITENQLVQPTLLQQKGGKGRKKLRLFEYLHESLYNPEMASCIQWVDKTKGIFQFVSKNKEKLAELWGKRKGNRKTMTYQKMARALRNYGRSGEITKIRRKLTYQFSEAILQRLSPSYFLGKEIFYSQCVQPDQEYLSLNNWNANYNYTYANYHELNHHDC
In short: as §1

[5] = molecular target: ELF4 (Homo sapiens, UniProt Q99607 1-663); details: protein: recombinant; tags: N-terminal GST; dsDNA, one strand shown
Sequence of ELF4 (Q99607 whole entry): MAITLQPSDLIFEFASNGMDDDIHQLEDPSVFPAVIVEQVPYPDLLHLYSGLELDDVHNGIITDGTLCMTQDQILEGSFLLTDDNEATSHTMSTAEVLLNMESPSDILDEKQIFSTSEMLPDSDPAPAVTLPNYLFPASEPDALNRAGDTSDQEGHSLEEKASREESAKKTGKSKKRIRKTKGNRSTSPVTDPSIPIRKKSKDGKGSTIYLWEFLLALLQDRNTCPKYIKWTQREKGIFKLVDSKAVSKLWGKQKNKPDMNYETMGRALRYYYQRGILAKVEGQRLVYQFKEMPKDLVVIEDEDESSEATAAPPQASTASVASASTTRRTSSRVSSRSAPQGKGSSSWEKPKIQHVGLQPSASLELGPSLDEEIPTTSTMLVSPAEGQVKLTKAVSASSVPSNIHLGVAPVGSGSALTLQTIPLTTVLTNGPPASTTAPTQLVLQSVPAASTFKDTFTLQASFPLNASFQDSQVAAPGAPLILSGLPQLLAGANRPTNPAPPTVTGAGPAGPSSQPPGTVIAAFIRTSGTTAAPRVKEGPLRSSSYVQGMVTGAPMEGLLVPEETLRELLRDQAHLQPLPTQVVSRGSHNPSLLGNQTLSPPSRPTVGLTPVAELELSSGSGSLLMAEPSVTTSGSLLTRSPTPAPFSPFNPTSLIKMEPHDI
In short: as §1

[6] = molecular target: T3, ELK4 (Homo sapiens, UniProt P28324-2 1-405); details: protein: recombinant; tags: N-terminal GST; dsDNA, one strand shown
T3 sequence: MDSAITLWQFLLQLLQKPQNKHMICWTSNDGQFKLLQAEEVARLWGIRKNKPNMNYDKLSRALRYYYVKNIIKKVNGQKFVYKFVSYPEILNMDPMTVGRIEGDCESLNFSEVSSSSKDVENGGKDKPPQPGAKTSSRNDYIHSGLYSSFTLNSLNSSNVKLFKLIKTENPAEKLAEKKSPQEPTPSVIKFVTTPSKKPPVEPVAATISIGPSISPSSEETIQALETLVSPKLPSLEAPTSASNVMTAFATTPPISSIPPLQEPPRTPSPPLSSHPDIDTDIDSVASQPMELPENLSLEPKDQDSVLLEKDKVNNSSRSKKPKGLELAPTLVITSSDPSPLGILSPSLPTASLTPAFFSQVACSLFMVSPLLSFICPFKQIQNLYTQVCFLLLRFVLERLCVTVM
In short: as §1

[7] = molecular target: T4, ETV2 (Homo sapiens, UniProt O00321 1-342); details: protein: recombinant; tags: N-terminal GST; dsDNA, one strand shown
T4 sequence: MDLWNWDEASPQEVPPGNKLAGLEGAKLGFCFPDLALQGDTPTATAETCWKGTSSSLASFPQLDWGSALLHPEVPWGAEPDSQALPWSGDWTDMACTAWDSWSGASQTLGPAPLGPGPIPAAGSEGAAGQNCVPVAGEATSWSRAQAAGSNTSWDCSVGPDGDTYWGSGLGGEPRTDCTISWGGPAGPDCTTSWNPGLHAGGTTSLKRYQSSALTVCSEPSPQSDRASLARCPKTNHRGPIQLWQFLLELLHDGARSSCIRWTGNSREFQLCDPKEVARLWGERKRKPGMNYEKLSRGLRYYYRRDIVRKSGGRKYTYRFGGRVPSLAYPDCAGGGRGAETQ
In short: as §1

[8] = molecular target: T5, ELF3 (Homo sapiens, UniProt P78545 1-371); details: protein: recombinant; tags: N-terminal GST; dsDNA, one strand shown
T5 sequence: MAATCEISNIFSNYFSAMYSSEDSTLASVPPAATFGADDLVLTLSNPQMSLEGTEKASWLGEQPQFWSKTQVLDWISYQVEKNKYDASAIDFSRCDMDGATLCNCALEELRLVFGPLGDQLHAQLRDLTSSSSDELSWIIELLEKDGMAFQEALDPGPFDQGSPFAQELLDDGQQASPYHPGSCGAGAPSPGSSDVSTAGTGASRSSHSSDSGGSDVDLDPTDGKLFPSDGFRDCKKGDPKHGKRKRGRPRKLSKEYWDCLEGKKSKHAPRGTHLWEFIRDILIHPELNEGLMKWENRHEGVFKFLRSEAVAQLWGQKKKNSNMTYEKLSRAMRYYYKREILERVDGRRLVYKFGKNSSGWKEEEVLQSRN
In short: as §1

[9] = molecular target: CRX (Homo sapiens, UniProt O43186 1-299); details: protein: recombinant; tags: N-terminal GST; dsDNA, one strand shown
Sequence of CRX (O43186 whole entry): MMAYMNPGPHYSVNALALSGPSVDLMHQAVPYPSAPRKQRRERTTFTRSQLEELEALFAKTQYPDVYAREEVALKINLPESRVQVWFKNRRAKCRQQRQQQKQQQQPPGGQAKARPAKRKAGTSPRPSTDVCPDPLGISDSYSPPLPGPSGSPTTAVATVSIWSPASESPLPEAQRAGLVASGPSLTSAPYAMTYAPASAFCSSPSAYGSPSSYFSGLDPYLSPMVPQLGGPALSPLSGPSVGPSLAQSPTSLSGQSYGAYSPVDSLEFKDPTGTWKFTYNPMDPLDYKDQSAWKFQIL
In short: as §1

[10] = molecular target: ETV1 (Homo sapiens, UniProt P50549 1-477); details: protein: recombinant; tags: N-terminal GST; dsDNA, one strand shown
Sequence of ETV1 (P50549 whole entry): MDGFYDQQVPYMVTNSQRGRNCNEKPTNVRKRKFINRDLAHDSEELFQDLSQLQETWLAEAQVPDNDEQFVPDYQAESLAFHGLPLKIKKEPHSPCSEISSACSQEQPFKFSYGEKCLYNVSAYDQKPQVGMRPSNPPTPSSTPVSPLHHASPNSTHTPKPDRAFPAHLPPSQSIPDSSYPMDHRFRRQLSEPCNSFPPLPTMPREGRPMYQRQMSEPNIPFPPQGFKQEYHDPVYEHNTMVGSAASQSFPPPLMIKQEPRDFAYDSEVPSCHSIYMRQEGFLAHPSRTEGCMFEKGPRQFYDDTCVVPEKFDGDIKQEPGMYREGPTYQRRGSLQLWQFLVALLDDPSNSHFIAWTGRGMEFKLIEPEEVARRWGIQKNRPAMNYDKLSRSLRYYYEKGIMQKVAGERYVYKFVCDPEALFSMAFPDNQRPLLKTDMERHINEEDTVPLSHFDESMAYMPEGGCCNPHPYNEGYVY
In short: as §1

Sequence	binding signal [1]	binding signal [2]	binding signal [3]	binding signal [4]	binding signal [5]	binding signal [6]	binding signal [7]	binding signal [8]	binding signal [9]	binding signal [10]
TATTAT	1.12 fold enrichment (6-mer frequency, TF over GST control)	1.3 fold enrichment (6-mer frequency, TF over GST control)	1.69 fold enrichment (6-mer frequency, TF over GST control)	1.35 fold enrichment (6-mer frequency, TF over GST control)	1.27 fold enrichment (6-mer frequency, TF over GST control)	1.35 fold enrichment (6-mer frequency, TF over GST control)	1.32 fold enrichment (6-mer frequency, TF over GST control)	1.3 fold enrichment (6-mer frequency, TF over GST control)	2.4 fold enrichment (6-mer frequency, TF over GST control)	1.26 fold enrichment (6-mer frequency, TF over GST control)
CTACGG	1.28 fold enrichment (6-mer frequency, TF over GST control)	1.21 fold enrichment (6-mer frequency, TF over GST control)	1.03 fold enrichment (6-mer frequency, TF over GST control)	1.08 fold enrichment (6-mer frequency, TF over GST control)	1.22 fold enrichment (6-mer frequency, TF over GST control)	1.37 fold enrichment (6-mer frequency, TF over GST control)	1.29 fold enrichment (6-mer frequency, TF over GST control)	1.38 fold enrichment (6-mer frequency, TF over GST control)	1.08 fold enrichment (6-mer frequency, TF over GST control)	1.34 fold enrichment (6-mer frequency, TF over GST control)
ACAATA	1.13 fold enrichment (6-mer frequency, TF over GST control)	1.15 fold enrichment (6-mer frequency, TF over GST control)	1.16 fold enrichment (6-mer frequency, TF over GST control)	1.12 fold enrichment (6-mer frequency, TF over GST control)	1.16 fold enrichment (6-mer frequency, TF over GST control)	1.22 fold enrichment (6-mer frequency, TF over GST control)	1.2 fold enrichment (6-mer frequency, TF over GST control)	1.33 fold enrichment (6-mer frequency, TF over GST control)	1.19 fold enrichment (6-mer frequency, TF over GST control)	1.13 fold enrichment (6-mer frequency, TF over GST control)
TTGTTC	1.43 fold enrichment (6-mer frequency, TF over GST control)	1.48 fold enrichment (6-mer frequency, TF over GST control)	1.89 fold enrichment (6-mer frequency, TF over GST control)	1.48 fold enrichment (6-mer frequency, TF over GST control)	1.37 fold enrichment (6-mer frequency, TF over GST control)	1.48 fold enrichment (6-mer frequency, TF over GST control)	1.48 fold enrichment (6-mer frequency, TF over GST control)	1.33 fold enrichment (6-mer frequency, TF over GST control)	1.43 fold enrichment (6-mer frequency, TF over GST control)	1.49 fold enrichment (6-mer frequency, TF over GST control)
